# Assay results reported in ChEMBL document CHEMBL4513146, “CO-ADD screening of Karazin Kharkiv National University (Ukraine) compounds”.
# Measured potencies and affinities stand elsewhere.
# How the values were obtained:
# [1] = tested on: Klebsiella pneumoniae; conditions: Concentration 32 ug.mL-1;; ASSAY_TEST Inhibition of Bacterial Growth; detection method Absorption (OD600); MEDIA CAMHB; plate type 384well; NBS; CORNING #3640; time 18 hr
# [2] = tested on: Candida albicans; conditions: Concentration 32 ug.mL-1; ASSAY_TEST Inhibition of Fungal Growth; detection method Absorption (OD530)
# [3] = tested on: Cryptococcus neoformans; conditions: Concentration 32 ug.mL-1; ASSAY_TEST Inhibition of Fungal Growth; detection method Resazurin; Absorption (OD600-OD570); plate type 384well; NBS; CORNING #3640
SMILES,Inhibition [1] [%],Inhibition [2] [%],Inhibition [3] [%]
CCOc1ccc(-n2ccn3c(SCC(=O)Nc4ccc(F)cc4F)nnc3c2=O)cc1,15.47,3.41,-5.09
COc1cccc(Oc2nccn3c(=O)n(CC(=O)Nc4cc(C)c(Cl)cc4OC)nc23)c1,-0.9,1.25,-7.05
O=S(=O)(c1cccn2cnnc12)N(Cc1ccc(F)cc1)c1ccc(F)cc1,4.83,2.44,-6.17
CC(C)c1ccc(N(Cc2cc(F)cc(F)c2)S(=O)(=O)c2cccn3cnnc23)cc1,4.84,0.58,-6.06
CCCCOc1ccc(-c2cc3c4nnc(SCC(=O)Nc5ccc(Cl)cc5)n4ccn3n2)cc1,11.84,2.71,-15.55
COc1ccc(CNC(=O)Cn2nc3c4cc(-c5ccc(Cl)cc5)nn4ccn3c2=O)cc1,11.83,1.19,-27.86
Cc1cccc(NC(=O)CSc2nnc3c(=O)n(-c4ccccc4)ccn23)c1,3.26,1.31,-14.94
CCc1ccccc1Sc1nccn2c(=O)n(CC(=O)Nc3c(C)cccc3C)nc12,10.25,3.49,-15.72
CC(C)Cn1c(=O)c2ccc(C(=O)NC3CCCC3)cc2n2c(=O)n(CC(=O)NC3CCCCC3)nc12,4.14,-1.41,-14.36
COc1ccc(NC(=O)Cn2nc3c4cc(-c5ccc(C)c(C)c5)nn4ccn3c2=O)cc1OC,13.24,0.2,-30.03
CCc1cccc(NC(=O)Cn2nc3ccc(SC4CCCCC4)nn3c2=O)c1,16.99,2.91,-22.11
C=Cc1ccc(CN(c2cccc(F)c2)S(=O)(=O)c2ccc3nnc(C)n3c2)cc1,2.09,1.51,-6.84
O=C(Cn1nc2c3sc(N4CCCC4)nc3ncn2c1=O)Nc1ccccc1Cl,7.88,4.36,-9.84
CCCCOc1ccc(-c2cc3c4nnc(SCC(=O)Nc5cccc(C(C)=O)c5)n4ccn3n2)cc1,9.96,5.2,-6.36
Cc1nnc2c(SCC(=O)N3CCN(c4ccccc4F)CC3)nc3ccccc3n12,10.03,8.32,-3.27
O=C(CSc1nnc2c(=O)n(-c3ccc(F)c(F)c3)ccn12)c1cccc(Cl)c1,12.31,1.86,-8.13
Cc1ccccc1CSc1nnc2c(=O)n(-c3ccc(Br)cc3)ccn12,3.65,15.24,-9.13
CCOc1ccccc1CNC(=O)CCc1nnc2ccc(-c3ccccc3)nn12,9.31,0.83,-22.57
Cc1nnc2c(=O)n(CC(=O)Nc3cccc(Br)c3)c3ccccc3n12,7.61,-0.15,-11.02
COc1cccc(NC(=O)Cn2nc3c4cc(-c5ccc(Cl)cc5)nn4ccn3c2=O)c1,8.34,4.47,-4.67

SMILES,Inhibition [1] [%],Inhibition [2] [%],Inhibition [3] [%]
O=C(Cn1nc2c3cc(-c4ccccc4)nn3ccn2c1=O)N1CCCc2ccccc21,12.97,-0.58,-23.31
COc1cc(NC(=O)C(C)Sc2nnc3c(=O)n(-c4ccc(F)cc4)ccn23)cc(OC)c1 (stereo not given),6.23,7.68,-7.14
Cc1ccc(-c2cc3c4nn(CC(=O)Nc5ccccc5F)c(=O)n4ccn3n2)cc1C,6.53,-0.75,-15.58
COC(=O)c1ccccc1NC(=O)Cn1nc2c(Oc3cccc(OC)c3)nccn2c1=O,-16.2,1.71,-7.59
Cc1ccc(N(Cc2ccccc2)S(=O)(=O)c2ccc3nncn3c2)cc1F,4.64,0.48,-7.94
Cc1cc(C)c(NC(=O)Cn2nc3ccc(SCc4ccc(Cl)cc4)nn3c2=O)c(C)c1,3.59,6.58,-25.9
Cc1cc2nn(CC(=O)NCc3ccc4c(c3)OCO4)c(=O)n2c(Nc2ccccc2C)n1,10.7,2.64,-19.18
CCCCc1ccc(NC(=O)Cn2nc3ccc(C(=O)Nc4ccc(OC)cc4)cn3c2=O)cc1,-3.83,18.36,-8.8
Cc1ccc(-c2cc3c4nn(CC(=O)Nc5ccc(C)c(Cl)c5)c(=O)n4ccn3n2)cc1C,10.5,8.38,-8.69
O=C(Cn1nc2c(SC3CCCCC3)nccn2c1=O)Nc1ccccc1F,4.58,0.33,-26.33
COc1ccc(Cn2nc3ccc(-c4ccccc4)nn3c2=O)cc1F,8.32,1.33,-0.36
O=C(Cn1nc2c(Sc3ccccc3)nccn2c1=O)Nc1ccc(Br)cc1F,9.23,5.59,-9.93
O=C(CSc1nnc2c(=O)n(-c3ccc(Br)cc3)ccn12)Nc1cccc(Cl)c1,6.37,6.02,-15.78
CCCCOc1ccc(-c2cc3c4nnc(SCC(=O)Nc5ccc(OC)cc5)n4ccn3n2)cc1,6.75,3.4,-13.28
COc1ccc(CN(c2cc(C)cc(C)c2)S(=O)(=O)c2cccn3cnnc23)cc1F,-0.72,0.54,-10.15
O=S(=O)(Nc1ccc2c(c1)OCCO2)c1ccc2nncn2c1,12.24,2.83,-7.84
O=S(=O)(c1ccc2nncn2c1)N(Cc1cc(F)cc(F)c1)c1ccc2c(c1)OCO2,11.56,2.54,-7.84
CCCc1nnc2c(=O)n(CC(=O)Nc3ccc4c(c3)OCCO4)c3ccccc3n12,-1.14,4.16,-31.27
Cc1ccc(NC(=O)Cn2nc3cc(C)nc(Nc4ccc(F)c(C)c4)n3c2=O)cc1,11.85,7.21,-5.79
Cc1ccc(CNC(=O)Cn2nc3c(Oc4ccccc4C)nccn3c2=O)cc1,12.47,1.06,-7.58

SMILES,Inhibition [1] [%],Inhibition [2] [%],Inhibition [3] [%]
CC(C)CCn1c(=O)c2sccc2n2c(=O)n(Cc3c(F)cccc3Cl)nc12,12.18,9.98,-27.55
CCc1ccc(N(Cc2ccccc2F)S(=O)(=O)c2cccn3c(CC)nnc23)cc1,6.04,4.59,-5.13
COc1ccc(-c2cc3c4nn(CC(=O)Nc5cccc(C)c5)c(=O)n4ccn3n2)cc1,3.49,3.36,-17.04
O=C(Cn1nc2c3sccc3ncn2c1=O)Nc1ccc2c(c1)OCO2,-3.23,1.42,-18.53
O=C(Cn1nc2ccc(SCc3ccc(Cl)cc3)nn2c1=O)Nc1ccc2c(c1)CCC2,12.2,7.4,-25.38
O=C(CCc1nnc2c(N3CCCCC3)nc3ccccc3n12)NCc1ccc(Cl)cc1,14.26,2.29,-23.16
Cc1ccc(-c2ccc3nn(CC(=O)Nc4ccc(C(C)C)cc4)c(=O)n3n2)cc1C,2.75,3.46,-11.72
CCc1nnc2c(SCC(=O)Nc3cccc(C(C)=O)c3)nc3ccccc3n12,17.43,-0.1,-10.94
Cc1nnc2ccc(S(=O)(=O)N(Cc3cc(F)cc(F)c3)c3ccccc3)cn12,7.27,2.01,-9.38
CCc1ccccc1Sc1nccn2c(=O)n(CC(=O)Nc3ccc(OC)c(Cl)c3)nc12,5.33,13.19,0.67
CCOC(=O)c1ccc(NC(=O)Cn2nc3c(SCc4ccc(Cl)cc4)nccn3c2=O)cc1,1.65,7.78,-18.54
Cc1ccc2c(c1)N(C(=O)Cn1nc3ccc(SC(C)(C)C)nn3c1=O)CCO2,14.93,9.3,-18.35
Cc1cc2nn(CC(=O)Nc3ccc(F)c(F)c3)c(=O)n2c(Nc2ccc(F)c(C)c2)n1,10.55,1.57,-7.1
Cc1cccc(NC(=O)Cn2nc3ccc(SC(C)(C)C)nn3c2=O)c1,5.1,1.46,-8.45
CCCCOc1ccc(-c2cc3c4nnc(SCC(=O)Nc5c(C)cccc5CC)n4ccn3n2)cc1,-16.94,-2.13,-12.87
O=C(Cn1nc2c(Sc3ccccc3)nccn2c1=O)Nc1ccc2c(c1)OCO2,1.19,12.77,-5.13
COc1ccc(-n2ccn3c(SCC(=O)N4CCN(c5ccccc5F)CC4)nnc3c2=O)cc1,15.6,2.59,-14.55
O=C(CCc1nnc2c(N3CCCCC3)nc3ccccc3n12)NCc1ccc2c(c1)OCO2,14.18,10.16,-25.55
Cc1ccc(-c2cc3c4nn(CC(=O)Nc5ccc(F)cc5)c(=O)n4ccn3n2)cc1C,-3.72,22.53,-20.65
Cc1cc(C)c(C(=O)CSc2nnc3c(=O)n(-c4ccc(F)c(F)c4)ccn23)cc1C,9.61,5.94,-8.7
